Source: PubChem BioAssay (several laboratories)
DAT uptake mod = modulates human dopamine transporter uptake under cocaine. LLC-PK1 hDAT cells, [14C]-dopamine uptake with cocaine IC80; actives deviate in either direction. B-score at 10 µM. hit rate 1.3% among 110,000. AID 449768;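 active = Z score or B-score, a plate-position-corrected score, falls beyond the plate's 99.7% confidence bounds, in either direction; inactive = both scores lie inside the 99.7% bounds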;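 also: scored against the spread of the other compound wells on the same plate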
D1 allo mod = allosterically modulates the human D1 dopamine receptor | HEK293 D1, CRE-luciferase, dopamine EC30 potentiation; actives deviate in either direction | hit rate 5.9% among 58,000 | B-score at 10 µM | P21728;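 active = luminescence count or its row- and column-corrected plate score outside the 99.7% band of the plate's sample wells, on either side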
Target sequence (P21728 whole entry, looked up): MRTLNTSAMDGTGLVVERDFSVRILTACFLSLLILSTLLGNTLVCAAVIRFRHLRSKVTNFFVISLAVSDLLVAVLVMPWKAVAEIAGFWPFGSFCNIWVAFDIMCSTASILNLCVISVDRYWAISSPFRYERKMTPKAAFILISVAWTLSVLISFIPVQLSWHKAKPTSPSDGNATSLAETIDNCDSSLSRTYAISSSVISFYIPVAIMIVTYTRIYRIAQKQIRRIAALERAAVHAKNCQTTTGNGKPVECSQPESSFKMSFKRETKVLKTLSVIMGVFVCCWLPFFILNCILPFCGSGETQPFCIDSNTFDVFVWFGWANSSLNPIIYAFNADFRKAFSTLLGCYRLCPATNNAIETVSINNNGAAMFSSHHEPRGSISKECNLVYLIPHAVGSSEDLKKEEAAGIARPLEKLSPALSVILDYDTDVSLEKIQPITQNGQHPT
EphB4 antag = EphB4-ephrin-B2 interaction antagonism; hit rate 0.15% among 97,000; EphB4 LBD / TNYL-RAW-Alexa532 peptide, fluorescence polarization; inhibition, % at 7 µM; P54760;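 active = inhibition above the screen-wide mean inhibition plus 3 SD, cut at about 15% in these data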;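 also: 0% = DMSO wells and 100% = excess unlabeled TNYL-RAW peptide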
D1 mod confirm = confirmation of human D1 dopamine receptor allosteric modulators | luminescence at 10 µM | HEK293 D1 CRE-luciferase, dopamine EC30 potentiation; stronger effect = higher value | hit rate 88% among 2,200 | shares compounds with D1 allo mod;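 active = luminescence in either of two replicates above the same-plate mean plus 3 SD of the low-dose dopamine control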
D1 no dopamine = activates D1 CRE-luciferase signal without dopamine present. AID 646. HEK293 D1 CRE-luciferase, luminescence, no dopamine; stronger effect = higher value. luminescence at 10 µM. shares compounds with D1 allo mod. hit rate 0.8% among 1,900; in the data active = luminescence above about 3900
Isoprot counter = isoproterenol response counter-screen activity for D1 modulators; shares compounds with D1 allo mod; HEK293 D1 CRE-luciferase, isoproterenol EC30 counter-screen; calls only at 10 µM; hit rate 63% among 2,200; AID 647;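 active = luminescence in either replicate above plate mean of wells with a partly effective reference agonist dose plus 3 SD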;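 also: isoproterenol raises cAMP through native beta-adrenoceptor Gs so signal bypasses D1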
* hit, by the source's call. This excerpt belongs to a sample that is enriched for hits.

What do the screens show for `O=C(NNC(=O)c1ccc(SCC2CCCO2)c([N+](=O)[O-])c1)c1ccc(F)cc1` (stereo unspecified)?
DAT uptake mod: -0.45; EphB4 antag: -2

What do the screens show for `Cc1nc(N(C)Cc2ccccc2)c2nnn(Cc3ccccc3)c2n1`?
DAT uptake mod: 1.1; EphB4 antag: -1

Results for CCN(CC)c1nc(C#N)nc(N(CC)CC)n1 ?
DAT uptake mod: -0.0025; D1 allo mod: 14*; D1 mod confirm: 15976*; D1 no dopamine: 1596; Isoprot counter: active

What do the screens show for `O=S(=O)(c1cccc(-c2nc3n(n2)Cc2ccccc2-3)c1)N1CCCC1`?
DAT uptake mod: -0.0037; D1 allo mod: 4.9*; D1 mod confirm: 7316*; D1 no dopamine: 1740; Isoprot counter: active

What do the screens show for `CCOC(=O)CSc1nc2sc3c(c2c(=O)n1CC)CC(C)(C)OC3`?
DAT uptake mod: -1.1; D1 allo mod: 5.9*; EphB4 antag: -2; D1 mod confirm: 8088*; D1 no dopamine: 1472; Isoprot counter: active

What do the screens show for `Cc1ccc(C2(C(F)(F)F)N=C3Sc4cc(C)ccc4N3C(=O)N2)cc1` (stereo unspecified)?
EphB4 antag: 4

How did c1ccc(-c2nc(NC3CC3)nc(-n3ccnc3)n2)cc1 do in these assays?
DAT uptake mod: -0.62; D1 allo mod: 11*; EphB4 antag: 1; D1 mod confirm: 26636*; D1 no dopamine: 1696; Isoprot counter: active

Results for CCc1nnc(NC(=O)CSc2nc3cccnc3n2C2CCCCC2)s1 ?
DAT uptake mod: 0.87; D1 allo mod: 6.2*; EphB4 antag: -3; D1 mod confirm: 8624*; D1 no dopamine: 1648; Isoprot counter: active

How did O=C(Nc1nc2cc(Cl)ccc2s1)C1CCCN(S(=O)(=O)c2cccc3cccnc23)C1 (stereo unspecified) do in these assays?
DAT uptake mod: 0.88; EphB4 antag: 5

Results for CCCCNC(=O)c1onc(CSc2ccc(F)c(F)c2)c1C(=O)NCCCC ?
DAT uptake mod: 0.19

Results for Cc1ccc(C)c(Cn2c(C(=O)OC(C)C)cc3c2ccn3C)c1 ?
DAT uptake mod: -0.076; EphB4 antag: 5

How did Cc1ccc2c(c1)CCCN2C(=O)c1cc2ccccc2oc1=O do in these assays?
DAT uptake mod: 0.84; EphB4 antag: 2

Results for COc1ccc(/C=N/NC(=O)Cc2csc(Nc3cccc(C(F)(F)F)c3)n2)cc1C ?
DAT uptake mod: 3; EphB4 antag: -7

What do the screens show for `COc1cc(CNCCO)cc(Br)c1OCc1cccs1`?
DAT uptake mod: 0.47; EphB4 antag: -7

What do the screens show for `CCOC(=O)c1sc(NC(=O)CSc2nc3c(c(=O)n2-c2ccc(C)cc2)SCC3)c(C(=O)OCC)c1C`?
DAT uptake mod: -1.3

What do the screens show for `CCOC(=O)N1CCN(C(=O)c2oc3ccc(S(=O)(=O)N4CCOCC4)cc3c2C)CC1`?
DAT uptake mod: 1.7

Results for Oc1ccc(-c2nc(-c3ccc(O)c(O)c3)cs2)cc1 ?
DAT uptake mod: -0.13; D1 allo mod: 6.7*; D1 mod confirm: 7572*; D1 no dopamine: 2480; Isoprot counter: active

What do the screens show for `O=C(NCc1ccco1)c1ccccc1NS(=O)(=O)c1ccc(Br)s1`?
DAT uptake mod: -0.83; EphB4 antag: -6

How did FC(F)(F)C(F)(F)C(F)(F)c1nnc2ccc(N3CCOCC3)nn12 do in these assays?
DAT uptake mod: -0.026; D1 allo mod: 11*; EphB4 antag: 2; D1 mod confirm: 18088*; D1 no dopamine: 1648; Isoprot counter: active

What do the screens show for `CCOC(=O)c1c(N)nn(C(C)=O)c1-c1ccccc1`?
DAT uptake mod: -0.34; D1 allo mod: 20*; EphB4 antag: -4; D1 mod confirm: 19148*; D1 no dopamine: 1584; Isoprot counter: active

Results for Cc1cc(C)n(-c2ncc(-c3ccccc3)nn2)n1 ?
DAT uptake mod: 0.67; D1 allo mod: 4.5*; EphB4 antag: 0; D1 mod confirm: 6696*; Isoprot counter: inactive

How did Cc1c(C#N)c2ncnc(-c3ccccc3)c2n1-c1ccccc1 do in these assays?
DAT uptake mod: 0.11; D1 allo mod: 0.92; EphB4 antag: -7

How did COCCN(CCOC)Cc1cc(=O)oc2cc3c(cc12)CCC3 do in these assays?
DAT uptake mod: 0.33; D1 allo mod: 2.4*; EphB4 antag: 1; D1 mod confirm: 9280*; Isoprot counter: active

Results for CCCn1c(C)cc(C(=O)CSc2nnc3n(CCC)c(=O)c4ccccc4n23)c1C ?
D1 allo mod: -1.5

What do the screens show for `CCN(CC(=O)Nc1ccc2c(c1)OCCO2)c1ccc(S(=O)(=O)N2CCOCC2)cn1`?
DAT uptake mod: -0.6; D1 allo mod: -0.49; EphB4 antag: 0

Results for COc1ccc(C(=O)NCCCc2nc3ccccc3n2Cc2ccccc2C)cc1OC ?
DAT uptake mod: 0.89

Results for C/C(Cl)=C/Cn1c(NCCN(C)C)nc2c1c(=O)n(C)c(=O)n2C ?
DAT uptake mod: -0.04; D1 allo mod: 1.3; EphB4 antag: -7

Results for COc1ccc(N2CCN(c3ncnc4c3nnn4Cc3ccccc3Cl)CC2)cc1 ?
DAT uptake mod: -0.14; EphB4 antag: 4

How did Cc1ccc(-c2cc(=O)c3ccccc3[nH]2)cc1 do in these assays?
DAT uptake mod: -0.89

What do the screens show for `CCOc1cc(Br)c(C(=O)O)cc1OC`?
DAT uptake mod: -0.54; EphB4 antag: -1

What do the screens show for `CCOC(=O)N1CCN(Cc2cc(=O)oc3cc4c(cc23)CCC4)CC1`?
DAT uptake mod: 1.8; EphB4 antag: -3

What do the screens show for `Cc1nnsc1SCCNC(=O)c1ccc(F)cc1`?
DAT uptake mod: 0.069; EphB4 antag: -5

What do the screens show for `CCn1cc(C(=O)OCc2ccccc2)c(=O)c2ccc(C)nc21`?
DAT uptake mod: 1.3; D1 allo mod: 5.9*; EphB4 antag: 0; D1 mod confirm: 9156*; D1 no dopamine: 1600; Isoprot counter: inactive

Results for Cc1nc2nc(C)n(-c3ccccc3)c2s1 ?
DAT uptake mod: 2; D1 allo mod: 15*; EphB4 antag: -4; D1 mod confirm: 21228*; D1 no dopamine: 1820; Isoprot counter: active

Results for CCOC(=O)CNC(=O)C(NC(=O)C1CCC(C)CC1)C(C)CC (stereo unspecified) ?
DAT uptake mod: 0.082
